Lassa entry inh: qHTS for Inhibitors of binding or entry into cells for Lassa Virus; Lassa virus pseudotype entry inhibition, cell reporter; Potency, µM (series often up to 37.9 µM), usual class: inhibitors; 300,000 compounds, 1.2% hits; calls by dose curve; tested in HEK293 cells; further: nearly all actives have a fitted effect of over 50% in size
MARV entry inh: qHTS for inhibitors of binding or entry into cells for Marburg Virus. Marburg virus pseudotyped entry inhibition, cell reporter. Potency, µM (doses to about 37.8 µM), usual class: inhibitors. 300,000 compounds, 1.8% hits. AID 540276, 2011; calls by dose curve; tested in HEK293 cells
HCMV inh: qHTS Assay for inhibitors of the human cytomegalovirus (HCMV); HFF cells, HCMV-luciferase reporter, 72 h; hits give low values; activity change, negative = inhibition, % at 57.5 µM; 410,000 compounds, 4.5% hits; in the data active means activity change below about -60%; inconclusive means no clear call, values can overlap the other calls; inactive means above about -39%
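Steps: HFFs plated, 16 h 37C; compounds added; HCMV-luciferase added to MOI 1 PFU/cell; 72 h 37C; OneGlo reagent, 5 min room temperature; luminescence read, normalized to controls.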
HCV inhibitor: qHTS Assay for Inhibitors of Hepatitis C Virus (HCV); Huh7.5.1 HCVcc-Cre infection, luciferase reporter, 44 h; Potency, µM (doses to about 41.8 µM), usual class: inhibitors; 340,000 compounds, 3.4% hits; active means well fitted inhibition curve with a large enough effect; inconclusive means small, poorly fitted or top-dose-only effect, or another doubt; inactive means no such curve, though single readings can be large or run the other way
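1,000 cells/well; 4 h culture; + compound; + HCVcc-Cre (~0.5 moi); 44 h; luciferase substrate, RT 15 min; read 15 sec.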
FMDV antiviral: High Throughput Screening for Foot and Mouth Disease Virus Antivirals | AID 1159524, 2015 | Potency, µM (top dose mostly 57.9 µM), most hits filed as inhibitors | 410,000 compounds, 1.2% hits | FMDV antiviral cell-based qHTS; calls by dose curve; tested in HEK293T cells; further: read-out not given here; nearly all actives have a fitted effect of over 45% in size
Hits are given with their value; n = inactive; u = inconclusive; x = not tested or not shown. An excerpt weighted towards active compounds, which were near 7.9% of everything screened.

SMILES | Lassa entry inh | MARV entry inh | HCMV inh | HCV inhibitor | FMDV antiviral
CCOc1ccc(CCNC(=O)c2nc(-c3cccc(F)c3)n3c2CCCCC3)cc1OCC | u | x | n | x | n
COc1cc(CNc2ccc(N3CCN(C(C)=O)CC3)cc2)ccc1OCc1ccc(F)cc1 | n | u | -72.9 | n | n
CCCCNc1c2c3c(cccc3n(C)c1=O)C(=O)c1ccccc1-2 | n | u | x | u | 32µM
CC(C)C(NC(=O)CN1C(=O)c2ccccc2S1(=O)=O)C(C)C | x | x | n | n | n
O=C(CCN1C(=O)/C(=C/c2ccccc2)SC1=S)NNC(=O)c1ccncc1 | n | n | u | n | n
N#Cc1ccsc1NC(=O)CCc1ccccc1 | x | u | n | u | n
O=C(Cc1ccc(Cl)cc1Cl)Nc1ccncc1 | n | n | -66.2 | 8.91µM | u
COC(=O)[C@@H]1[C@@H](CO)[C@@H]2Cn3c(ccc(Br)c3=O)[C@H]1N2S(C)(=O)=O | x | x | n | x | x
O=C(COc1ccc2ccccc2c1Br)Nc1ccncc1 | u | u | -60.3 | u | n
CCCCCC(=O)N1C[C@H](n2cc(-c3ccc(F)cc3)nn2)[C@@H](O)C[C@H]1c1ccc(C)cc1 | n | x | x | x | x
O=C(Oc1cccc(OC(=O)c2ccco2)c1)c1ccco1 | x | x | n | n | n
COc1ccc(C2C(C#N)=C(N)Oc3cc4c(cc32)OCO4)cc1 (centres undefined) | u | 5.8µM | n | n | x
Cc1ccc(C)c(S(=O)(=O)N2CCN(c3nc(CN4CCOCC4)nc4sc(C)c(C)c34)CC2)c1 | x | x | n | u | n
CCOCCOC(=O)c1ccc(NC(=O)/C=C/c2ccc(OC)c(OC)c2)cc1 | n | x | n | x | 20µM
Cc1cccc2c1N[C@H](/C=C/C(=O)OC(C)(C)C)C2 | x | x | n | x | x
Cc1ccc(NC(=O)CCSc2nnc(-c3ccco3)o2)cc1 | n | n | n | u | n
COCC(C)N=C1NN=C(c2cc(C)n(Cc3ccccc3Cl)c2C)CS1 (centres undefined) | x | x | -79 | u | n
CN1C(=O)C2=NC=NC2N(C)C1=O (centres undefined) | x | n | x | x | x
O=C(OCc1ccccc1F)c1ccc2c(c1)-c1ccccc1C2=O | 2.1µM | n | n | n | n
O=C1CN(C(=O)CSc2nc3cc(Cl)ccc3c(=O)n2Cc2ccccc2)c2ccccc2N1 | u | u | u | 11.2µM | n
CC(C)c1ccc(NC(=O)C2Cc3c(-c4cccc(F)c4)ccnc3O2)cc1 (centres undefined) | x | x | -75.8 | x | n
Cn1cc(-c2cc3n(n2)CCC(=O)N3CCCC(=O)Nc2ccccc2F)c2ccccc21 | n | x | n | x | n
COc1ccc(-c2nnc(SCC(=O)Oc3c(C)cccc3C)o2)cc1OC | n | n | n | x | n
Cc1ccc(Cl)cc1NC(=O)c1cc(NC(=O)C2CCCCC2C(=O)O)ccc1N1CCOCC1 (centres undefined) | 10µM | n | n | n | n
COc1ccccc1CN(Cc1ccco1)c1cnc(S(C)(=O)=O)nc1C(=O)Nc1ccccc1Cl | n | u | n | x | n
SMILES | Lassa entry inh | MARV entry inh | HCMV inh | HCV inhibitor | FMDV antiviral
O=C1N=NC(c2ccccc2)c2ccccc21 (centres undefined) | x | n | x | x | x
Cc1ccc(C(OC(=O)c2ccco2)C(=O)NC2CCCC2)cc1 (centres undefined) | n | u | n | n | n
O=C1C(=O)N(C(CCc2ccccc2)c2nnnn2Cc2ccccc2)c2ccccc21 (centres undefined) | x | x | n | x | x
CCSc1nc2c(c(=O)[nH]c(=O)n2C)n1CC(O)COc1ccccc1C (centres undefined) | n | u | n | u | 20µM
C/C(=N\N1C(=O)c2ccccc2NC1c1ccccc1)c1ccccc1O (centres undefined) | x | x | -91.7 | u | n
Cc1nnc2c3ccccc3c(-c3ccccc3)nn12 | u | u | -66 | n | x
CCc1cccc(NC(=O)Cn2c(=O)n(-c3cccc(Cl)c3)c(=O)c3c2c2cc(C)ccc2n3C)c1 | n | n | n | x | n
On1ccccc1=S | x | x | -99 | 6.3µM | u
COc1cc(CCC(=O)OCC(=O)Nc2sccc2C(N)=O)cc(OC)c1OC | n | n | n | 12.6µM | 17.8µM
COc1ccccc1CNC(=O)CSc1ccsc1[N+](=O)[O-] | x | x | n | n | n
CC1CCN(S(=O)(=O)c2cn(CC(=O)N3CCN(c4cccc(C(F)(F)F)c4)CC3)cn2)CC1 | x | x | x | 11µM | u
CC(=O)c1cccc(NC(=O)c2ccc([N+](=O)[O-])o2)c1 | u | u | -87 | u | n
CCOc1cc(C(=O)OCC(=O)Nc2ccc(F)cc2Cl)ccc1OCC(=O)N1CCOCC1 | n | n | n | n | n
CCOC(=O)c1[nH]c(C)c(CN(CCc2ccccc2)C(=O)CCC(=O)O)c1C | n | n | n | n | n
CCCCNCC(=O)Nc1ccc(NC(=O)CNCCCC)cc1 | n | 10µM | n | u | n
CCN(CC)S(=O)(=O)c1ccc(N2CCOCC2)c(NS(=O)(=O)c2cc(C(C)(C)C)ccc2C)c1 | 8.9µM | u | -69 | u | n
Cc1ccc(-c2csc(NC(=S)NC(=O)/C=C/c3ccco3)n2)cc1 | u | u | n | 12.6µM | n
NCCCC[C@H]1CN=C(N)N1CCCCC1CCCCC1 | x | x | -82 | n | n
Cc1ccc2oc(=O)c3cc(C(=O)Nc4cccc(C#N)c4)sc3c2c1 | n | n | n | x | n
c1ccc(CN2C3=NCCCN3c3ccccc32)cc1 | n | u | n | u | n
Oc1ccc(N2CCN(C(c3cccnc3)c3nnnn3Cc3ccccc3)CC2)cc1 (centres undefined) | n | n | n | n | x
Cc1cc[n+](CC[n+]2ccc(C)cc2)cc1 | x | x | n | n | n
Cc1ccc2c(c1)cc(C(=O)NCc1ccccc1)n2C | u | 0.631µM | -70.9 | n | n
COC(=O)C(O)(c1ccc(NC(=S)NC(=O)c2ccc(Cl)cc2Cl)cc1)C(F)(F)F (centres undefined) | u | n | n | u | n
Cc1ccc(-c2nn(-c3ccccc3)cc2CN(Cc2ccccc2)C(=O)c2ccco2)o1 | u | u | -76 | 10µM | 28µM
SMILES | Lassa entry inh | MARV entry inh | HCMV inh | HCV inhibitor | FMDV antiviral
CC1=CC[C@@H](C)O[C@@]2(C1)C(=O)N(Cc1ccc(Br)cc1)c1ccccc12 | u | n | x | x | x
Clc1cccc(Nc2ncnc3c2cnn3-c2ccccc2)c1 | x | x | n | 11µM | n
Fc1ccc(Nc2nc(Nc3ccc(F)cc3)nc(N3CCOCC3)n2)cc1 | n | u | n | x | u
CCCCCCC[n+]1ccc(-c2cc[n+](CCCCCCC)cc2)cc1 | n | u | -100.9 | u | n
Oc1ccc2c(c1)CCCC1(CCCO1)O2 (centres undefined) | x | x | n | x | x
COc1ccc(S(=O)(=O)N2CCCC(C(=O)Nc3ccc(OC)c(OC)c3)C2)cc1 (centres undefined) | n | n | n | u | u
NCCc1nnc(SCc2c(Cl)cccc2Cl)o1 | x | x | n | n | n
COc1ccc(OCc2n(CC(=O)OC3CC(C)CCC3C(C)C)c3ccccc3[n+]2C)cc1 (centres undefined) | x | x | -103 | u | u
COc1ccc(-c2ccc3c(c2)c(-c2cccs2)c(-c2cc(OC)cc(OC)c2)n3C)cc1 | x | x | n | n | n
COc1ccccc1N(Cc1ccccc1)S(=O)(=O)c1cccc(C(=O)NC2CC(C)(C)NC(C)(C)C2)c1 | u | u | n | 2.24µM | n

Assay outcomes: PubChem BioAssay, National Center for Advancing Translational Sciences (NCATS)
